# Measured values as given in PubChem BioAssay.
# Several values for one entry are separate records, joined by “and”; a condition that tells them apart may be missing. Equal entries are not always repeated. Records with an inconclusive call do not appear. Activity calls are given as the source filed them.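 The calls were made as follows, unless noted: active = normalized viability below 100% at a tested concentration; inactive = the rest.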
# Legend:
# [1] = viability loss with induced miR-34 in A549 – imaging, A549 dox-inducible miR-34, nuclei and caspase counts, primary screen (AID 1347080;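 active = compounds whose cell count with miR-34 switched on is under 0.7 times the count with it off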); conditions: A549 miR-34 inducible, Hoechst nuclei count, 48 h
# [2] = growth inhibition of DIPG cells – cell-based, MIPE4.0 library, CellTiter-Glo luminescence, qHTS (AID 1347066; cut-off not given, nearly all actives have AC50 up to about 30 µM;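 also: cells exposed to compound for 48 hours before readout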); conditions: SU-DIPG-VI viability, CellTiter-Glo ATP luminescence
# [3] = blockers of cellular phospholipid synthesis – cell-based, LOPAC library, screen 4, primary screen (AID 1347384; call rule not given here); conditions: animal cells, phospholipid biosynthesis inhibition screen; at 10 µM
# [4] = MELAS cybrid and Rieske KO viability enhancers – cell-based, MELAS cybrids, Rieske KO mouse fibroblasts, CellTiter-Glo, primary screen (AID 1508586;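 active = mean z-score across replicates of 1.96 or higher in either the MELAS or the Rieske mutant cell line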;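 also: z relative to plate mean and SD of compound and empty wells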); conditions: low glucose
# [5] = growth inhibition of DIPG cells – cell-based, MIPE5.0 library, qHTS (AID 1347068; cut-off not given, nearly all actives have IC50 up to about 30 µM); conditions: SU-DIPG-XXV viability
# [6] = chitosan synthesis blockers in C. neoformans – flow cytometry, Cibacron Brilliant Red staining (AID 1347148; call rule not given here;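 also: compound exposure lasted three days at 37 degrees C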); conditions: Cryptococcus neoformans chitosan, stronger effect = lower value; at 10 µM unless noted
# [7] = JHH-DIPG-1 glioma cell viability, MIPE5.0 library, CellTiter-Glo luminescence, qHTS (AID 1347067; cut-off not given, nearly all actives have AC50 up to about 26 µM;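 also: cells exposed to compound for 48 hours before readout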); conditions: JHH-DIPG-1 glioma viability, CellTiter-Glo ATP luminescence
# [8] = compounds altering HSF1 focus formation in cells – imaging, Selleck Cancer Library (AID 1347162; in the data active = plate-normalised HSF1 focus index below about 0.46); conditions: human cells, HSF1 nuclear foci imaging, at 10 µM; SSMD: measured here: HSF1 foci SSMD mean; cell count: measured here: cell number; plate-normalised HSF1 focus index: stronger effect = lower value
# [9] = drug combination growth inhibition, ovarian cancer – cell-based, oncology-focused library, rucaparib conditional, profiling panel (AID 1508598); conditions: patient-derived ovarian cancer cells, CellTiter-Glo viability, 144 h, stronger effect = lower value
# [10] = stronger effect = lower value, cell number ratio, induced over uninduced
# [11] = measured here: relative caspase fold change +Dox/-Dox
# [12] = measured here: total cells with miR-34 induction, stronger effect = lower value
# [13] = measured here: total cells without miR-34 induction
# [14] = MELAS cybrid survival, CellTiter-Glo 48 h, stronger effect = higher value
# [15] = Rieske KO mouse fibroblast survival, CellTiter-Glo 72 h
smiles,measurement,setting,value
CCN(CC)C(=O)c1cccc(C)c1,fold change,[1]; [10],0.989 (inactive)
same,fold change,[1]; [11],1.76
same,cell count,[1]; [12],11700
same,cell count,[1]; [13],11800
COc1cc2nc(N3CCN(C(=O)C4COc5ccccc5O4)CC3)nc(N)c2cc1OC (stereo not given),AC50,[2],23.5 µM (active)
same,outcome,[3],inactive
same,z-score,[4]; [14],-0.637 (inactive) and 1.46 and 0.739
same,z-score,[4]; [15],1.03 and 2.18 and 2.11
CS(=O)(=O)Nc1ccc([N+](=O)[O-])cc1Oc1ccccc1,outcome,[5],inactive
same,fold fluorescence,[6],4.45 [at 162.2 µM] (inactive)
same,outcome,[3],inactive
same,z-score,[4]; [14],-0.305 (inactive) and 0.634 (inactive) and -0.303 (inactive)
same,z-score,[4]; [15],1.18 and 0.441 and -0.993
Cc1ccc(C(=O)Nc2ccc(S(=O)(=O)O)c3cc(S(=O)(=O)O)cc(S(=O)(=O)O)c23)cc1NC(=O)c1cccc(NC(=O)Nc2cccc(C(=O)Nc3cc(C(=O)Nc4ccc(S(=O)(=O)O)c5cc(S(=O)(=O)O)cc(S(=O)(=O)O)c45)ccc3C)c2)c1,outcome,[7],inactive
same,outcome,[5],inactive
same,cell count,[1]; [13],10200 and 13600 and 11000
same,outcome,[3],inactive
same,z-score,[4]; [14],0.0857 (inactive)
same,z-score,[4]; [15],-0.401
NS(=O)(=O)c1cc(C(=O)O)c(NCc2ccco2)cc1Cl,outcome,[2],inactive
same,z-score,[4]; [14],-0.297 (inactive) and -0.16 (inactive) and 0.0353 (inactive)
same,z-score,[4]; [15],0.703 and -0.228 and 0.451
CC1CCN(CCCC(=O)c2ccc(F)cc2)CC1,fold change,[1]; [10],0.922 (inactive) and 0.888 (inactive) and 0.964 (inactive)
same,fold change,[1]; [11],0.574 and 0.823 and 1.18
same,cell count,[1]; [12],9000 and 9720 and 9030
same,cell count,[1]; [13],9760 and 10900 and 9370
O=c1c(-c2ccccc2)c1-c1ccccc1,fold change,[1]; [10],0.804 (inactive)
same,fold change,[1]; [11],1.52
same,cell count,[1]; [12],4690
same,cell count,[1]; [13],5830
CC(=O)Oc1cccc(O)c1,fold change,[1]; [10],0.87 (inactive)
same,fold change,[1]; [11],5.2
same,cell count,[1]; [12],11300
same,cell count,[1]; [13],13000
NC[C@H]1O[C@H](O[C@H]2[C@H](O)[C@@H](O[C@H]3O[C@H](CO)[C@@H](O)[C@H](N)[C@H]3O)[C@H](N)C[C@@H]2N)[C@H](N)[C@@H](O)[C@@H]1O,fold change,[1]; [10],0.901 (inactive)
same,fold change,[1]; [11],2.25
same,cell count,[1]; [12],11700
same,cell count,[1]; [13],13000
CC1(C)S[C@@H]2[C@H](NC(=O)C(C(=O)O)c3ccccc3)C(=O)N2[C@H]1C(=O)O (stereo not given in full),fold change,[1]; [10],0.874 (inactive)
same,fold change,[1]; [11],0.602
same,cell count,[1]; [12],11000
same,cell count,[1]; [13],12600
Oc1c(Cl)cc(Cl)cc1Sc1cc(Cl)cc(Cl)c1O,fold change,[1]; [10],0.771 (inactive)
same,fold change,[1]; [11],1.86
same,cell count,[1]; [12],8360
same,cell count,[1]; [13],10800
CN1CCN(CCCN2c3ccccc3Sc3ccc(Cl)cc32)CC1,AC50,[2],16.6 µM (active)
same,z-score,[4]; [14],-0.995 (inactive)
same,z-score,[4]; [15],-0.206
O=C1CC2(CCCC2)CC(=O)N1CCNCC1COc2ccccc2O1 (stereo not given),fold change,[1]; [10],0.839 (inactive) and 0.901 (inactive)
same,fold change,[1]; [11],1.72 and 0.868
same,cell count,[1]; [12],8960 and 8470
same,cell count,[1]; [13],10700 and 9400
Nc1ccc(C(=O)Oc2ccccc2)c(O)c1,fold change,[1]; [10],0.872 (inactive)
same,fold change,[1]; [11],1.07
same,cell count,[1]; [12],9720
same,cell count,[1]; [13],11100
Cc1nccn1CC1CCc2c(c3ccccc3n2C)C1=O (stereo not given),outcome,[2],inactive
same,z-score,[4]; [14],-0.478 (inactive) and 0.555 (inactive) and 0.267 (inactive)
same,z-score,[4]; [15],0.23 and 0.514 and 0.91
O=c1c(-c2ccc(O)cc2)coc2cc(O)cc(O)c12,outcome,[2],inactive
same,fold fluorescence,[6],4.75 [at 185 µM] (inactive)
same,outcome,[3],inactive
same,z-score,[4]; [14],-0.427 (inactive)
same,z-score,[4]; [15],0.508
CCOC(=O)O[C@]1(C(=O)OCCl)CC[C@H]2[C@@H]3CCC4=CC(=O)C=C[C@]4(C)[C@H]3[C@@H](O)C[C@@]21C,outcome,[5],inactive
same,z-score,[4]; [14],0.475 (inactive)
same,z-score,[4]; [15],0.287
CC(c1cc2ccccc2s1)N(O)C(N)=O (stereo not given),outcome,[2],inactive
same,SSMD,[8],2.48
same,cell count,[8],7010
same,plate-normalised HSF1 focus index,[8],1.14 (inactive)
same,z-score,[4]; [14],-0.393 (inactive) and -0.528 (inactive) and -0.827 (inactive)
same,z-score,[4]; [15],0.713 and 0.986 and 1.26
same,viability,"[9]; at 0.000305 µM, OCI-C5x cells, with rucaparib 10 µM, 100% = cells with rucaparib alone",111% (inactive)
same,viability,"[9]; at 0.000305 µM, OCI-C5x cells, without rucaparib",124% (inactive)
same,viability,"[9]; at 0.000305 µM, OCI-P5x cells, with rucaparib 20 µM, 100% = cells with rucaparib alone",77.5% (active)
same,viability,"[9]; at 0.000305 µM, OCI-P5x cells, without rucaparib",83.5% (active)
same,viability,"[9]; at 0.00122 µM, OCI-C5x cells, with rucaparib 10 µM, 100% = cells with rucaparib alone",98.9% (active)
same,viability,"[9]; at 0.00122 µM, OCI-C5x cells, without rucaparib",121% (inactive)
same,viability,"[9]; at 0.00122 µM, OCI-P5x cells, with rucaparib 20 µM, 100% = cells with rucaparib alone",61% (active)
same,viability,"[9]; at 0.00122 µM, OCI-P5x cells, without rucaparib",79.9% (active)
same,viability,"[9]; at 0.00488 µM, OCI-C5x cells, with rucaparib 10 µM, 100% = cells with rucaparib alone",128% (inactive)
same,viability,"[9]; at 0.00488 µM, OCI-C5x cells, without rucaparib",122% (inactive)
same,viability,"[9]; at 0.00488 µM, OCI-P5x cells, with rucaparib 20 µM, 100% = cells with rucaparib alone",48.8% (active)
same,viability,"[9]; at 0.00488 µM, OCI-P5x cells, without rucaparib",63.4% (active)
same,viability,"[9]; at 0.0195 µM, OCI-C5x cells, with rucaparib 10 µM, 100% = cells with rucaparib alone",119% (inactive)
same,viability,"[9]; at 0.0195 µM, OCI-C5x cells, without rucaparib",125% (inactive)
same,viability,"[9]; at 0.0195 µM, OCI-P5x cells, with rucaparib 20 µM, 100% = cells with rucaparib alone",47.6% (active)
same,viability,"[9]; at 0.0195 µM, OCI-P5x cells, without rucaparib",63.9% (active)
same,viability,"[9]; at 0.0781 µM, OCI-C5x cells, with rucaparib 10 µM, 100% = cells with rucaparib alone",103% (inactive)
same,viability,"[9]; at 0.0781 µM, OCI-C5x cells, without rucaparib",125% (inactive)
same,viability,"[9]; at 0.0781 µM, OCI-P5x cells, with rucaparib 20 µM, 100% = cells with rucaparib alone",97.3% (active)
same,viability,"[9]; at 0.0781 µM, OCI-P5x cells, without rucaparib",118% (inactive)
same,viability,"[9]; at 0.313 µM, OCI-C5x cells, with rucaparib 10 µM, 100% = cells with rucaparib alone",113% (inactive)
same,viability,"[9]; at 0.313 µM, OCI-C5x cells, without rucaparib",121% (inactive)
same,viability,"[9]; at 0.313 µM, OCI-P5x cells, with rucaparib 20 µM, 100% = cells with rucaparib alone",115% (inactive)
same,viability,"[9]; at 0.313 µM, OCI-P5x cells, without rucaparib",123% (inactive)
same,viability,"[9]; at 1.25 µM, OCI-C5x cells, with rucaparib 10 µM, 100% = cells with rucaparib alone",109% (inactive)
same,viability,"[9]; at 1.25 µM, OCI-C5x cells, without rucaparib",124% (inactive)
same,viability,"[9]; at 1.25 µM, OCI-P5x cells, with rucaparib 20 µM, 100% = cells with rucaparib alone",106% (inactive)
same,viability,"[9]; at 1.25 µM, OCI-P5x cells, without rucaparib",124% (inactive)
same,viability,"[9]; at 5 µM, OCI-C5x cells, with rucaparib 10 µM, 100% = cells with rucaparib alone",113% (inactive)
same,viability,"[9]; at 5 µM, OCI-C5x cells, without rucaparib",129% (inactive)
same,viability,"[9]; at 5 µM, OCI-P5x cells, with rucaparib 20 µM, 100% = cells with rucaparib alone",105% (inactive)
same,viability,"[9]; at 5 µM, OCI-P5x cells, without rucaparib",116% (inactive)
CC(C)(C)NC(=O)[C@@H]1CN(Cc2cccnc2)CCN1C[C@@H](O)C[C@@H](Cc1ccccc1)C(=O)N[C@H]1c2ccccc2C[C@H]1O,AC50,[2],20.9 µM (active)
same,z-score,[4]; [14],-0.264 (inactive)
same,z-score,[4]; [15],0.0624
Nc1nc(F)nc2c1ncn2[C@@H]1O[C@H](CO)[C@@H](O)[C@@H]1O,outcome,[7],inactive
same,fold change,[1]; [10],1.1 (inactive) and 1.04 (inactive)
same,fold change,[1]; [11],0.763 and 0.78
same,cell count,[1]; [12],2060 and 1630
same,cell count,[1]; [13],1870 and 1560
same,SSMD,[8],0.111
same,cell count,[8],6840
same,plate-normalised HSF1 focus index,[8],1.01 (inactive)
same,z-score,[4]; [14],4.36 (active)
same,z-score,[4]; [15],1.07
CC(=O)Nc1c(I)cc(I)c(C(=O)O)c1I,fold change,[1]; [10],0.913 (inactive)
same,fold change,[1]; [11],2.27
same,cell count,[1]; [12],12100
same,cell count,[1]; [13],13200
CC(C)c1nc(CN(C)C(=O)N[C@H](C(=O)N[C@@H](Cc2ccccc2)C[C@H](O)[C@H](Cc2ccccc2)NC(=O)OCc2cncs2)C(C)C)cs1,outcome,[2],inactive
same,z-score,[4]; [14],-1.48 (inactive)
same,z-score,[4]; [15],0.534
O=C(c1ccc(F)cc1)C1CCN(CCn2c(=O)[nH]c3ccccc3c2=O)CC1,outcome,[2],inactive
same,outcome,[3],inactive
same,z-score,[4]; [14],-0.256 (inactive) and 0.859 (inactive) and 1.46 (inactive)
same,z-score,[4]; [15],0.928 and -0.102 and 0.875
